According to PubChem BioAssay (EPA / NIEHS):
Activity calls are given as the source filed them. Rule for the calls: active = hit-call score of the fitted dose curve at least 0.9, where 1 is the maximum; inactive = score below 0.9.

Experiments:
[1] = ATG_M_61_CIS: Attagene CIS-FACTORIAL HepG2 Assay for M61 Transcription Factor (Internal Marker) (AID 2282937); settings: HepG2 Attagene CIS-FACTORIAL M61 internal marker reporter; actives raise or lower the signal
Outline: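 Endogenous transcription factor activity in HepG2 is read through transiently transfected cis-element reporter units. After 24 h dosing, RNA undergoes reverse transcription, PCR and primer extension with 6-FAM before capillary electrophoresis; DMSO-referenced bidirectional fit.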

[2] = ATG_EGR_CIS: Attagene CIS-FACTORIAL HepG2 Assay for human Early Growth Response 1 (EGR1) (AID 2282938); settings: HepG2 Attagene CIS-FACTORIAL EGR reporter mRNA; actives raise or lower the signal
Outline: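 Activity is taken as induction or loss of reporter mRNA versus DMSO, fitted bidirectionally. Transcripts from cis-regulated reporter units in transiently transfected HepG2 were measured after 24 h by RT-PCR with capillary electrophoresis.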

[3] = ATG_M_19_CIS: Attagene CIS-FACTORIAL HepG2 Assay for M19 Transcription Factor (Internal Marker) (AID 2282939); settings: HepG2 Attagene CIS-FACTORIAL M19 internal marker reporter; actives raise or lower the signal
Outline: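 Internal marker readout, fitted in both directions against DMSO, from HepG2 cells carrying transfected cis-element reporter constructs; RT-PCR and capillary electrophoresis of reporter mRNA after 24 h exposure.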

[4] = ATG_ERE_CIS: Attagene CIS-FACTORIAL HepG2 Assay for Estrogen Response Element (ERE) (AID 2282940); settings: HepG2 ERE cis-reporter, Attagene RNA transcript; actives raise or lower the signal
Outline: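 After 24 h compound treatment, RNA from transfected HepG2 cells was reverse-transcribed, reporter cDNA PCR-amplified, FAM-labelled, HpaI-cut and resolved by capillary electrophoresis. ERE-driven cis reporter transcripts reflect endogenous factors; gain or loss scored against DMSO.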

[5] = ATG_Ets_CIS: Attagene CIS-FACTORIAL HepG2 Assay for human Erythroblast Transformation Specific (ETS) (AID 2282941); settings: HepG2 ETS cis-reporter transcription, actives raise or lower the signal
Outline: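 Steps: transfect HepG2 with multiple reporter units; treat compound 24 h; isolate RNA, DNase-treat, reverse-transcribe; PCR-amplify, label with 6-FAM, digest with HpaI; separate by capillary electrophoresis. Activity fitted both directions versus DMSO.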

[6] = target: Hepatocyte nuclear factor 3-beta (Homo sapiens) (UniProt Q9Y261); experiment: ATG_FoxA2_CIS: Attagene CIS-FACTORIAL HepG2 Assay for human Forkhead box A2 (FOXA2) (AID 2282942); settings: HepG2 cis-reporter transcription factor activity, 24 h; actives raise or lower the signal
Hepatocyte nuclear factor 3-beta (Homo sapiens), sequence (Q9Y261 whole entry, looked up): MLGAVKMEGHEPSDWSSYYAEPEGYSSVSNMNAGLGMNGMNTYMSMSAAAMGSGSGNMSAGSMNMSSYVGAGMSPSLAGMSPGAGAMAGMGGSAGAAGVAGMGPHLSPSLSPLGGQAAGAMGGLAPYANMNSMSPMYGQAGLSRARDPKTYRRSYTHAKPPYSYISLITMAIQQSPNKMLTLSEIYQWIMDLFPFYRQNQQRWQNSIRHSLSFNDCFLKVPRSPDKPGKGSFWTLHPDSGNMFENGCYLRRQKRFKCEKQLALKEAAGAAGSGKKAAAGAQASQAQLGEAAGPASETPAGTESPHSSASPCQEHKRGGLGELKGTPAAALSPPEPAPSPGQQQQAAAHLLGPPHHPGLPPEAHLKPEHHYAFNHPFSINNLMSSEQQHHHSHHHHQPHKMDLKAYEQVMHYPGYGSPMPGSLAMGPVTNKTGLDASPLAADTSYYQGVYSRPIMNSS
Outline: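 Reporter transcript induction is measured by fluorescence after capillary electrophoresis of RT-PCR products from HepG2 cells exposed 24 h. Cis-regulated reporter units report endogenous factor activity; curves fitted both directions against DMSO.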

[7] = ATG_FoxO_CIS: Attagene CIS-FACTORIAL HepG2 Assay for human Forkhead box O (FoxO) (AID 2282943); settings: HepG2 Attagene cis-reporter, FoxO element, mRNA; actives raise or lower the signal
Outline: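 HepG2 cells transiently transfected with cis-promoter-driven multiple reporter transcription units; 24 h after chemical dosing, reporter mRNA quantified by RT-PCR, fluorescent primer extension, HpaI digestion and capillary electrophoresis. Bidirectional fitting versus DMSO baseline.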

[8] = ATG_GATA_CIS: Attagene CIS-FACTORIAL HepG2 Assay for human GATA Binding Protein (AID 2282944); settings: HepG2 GATA cis-element reporter, Attagene multiplex mRNA; actives raise or lower the signal
Outline: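 Reporter transcripts from a GATA cis-regulated unit, among multiplexed reporters in transfected HepG2 cells, were measured by RT-PCR with capillary electrophoresis after 24 h dosing. Induction or loss scored relative to DMSO.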

[9] = ATG_GLI_CIS: Attagene CIS-FACTORIAL HepG2 Assay for human Zinc Finger Protein GLI1 (AID 2282945); settings: HepG2, Attagene cis-factorial reporter mRNA, GLI element; actives raise or lower the signal
Outline: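 HepG2 cells transiently transfected with cis-promoter multiplexed reporter units report endogenous transcription factor activity. After 24 h chemical exposure, reporter mRNA was quantified by RT-PCR, 6-FAM labelling, HpaI digestion and capillary electrophoresis, with bidirectional fitting against DMSO.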

[10] = target: Bile acid receptor (Homo sapiens) (UniProt Q96RI1); experiment: ATG_IR1_CIS: Attagene CIS-FACTORIAL HepG2 Assay for human Nuclear Receptor Subfamily 1 Group H Member 4 (NR1H4), IR1 submotif (AID 2282946); settings: IR1 reporter transcription, actives raise or lower the signal
Bile acid receptor (Homo sapiens), sequence (Q96RI1 whole entry, looked up): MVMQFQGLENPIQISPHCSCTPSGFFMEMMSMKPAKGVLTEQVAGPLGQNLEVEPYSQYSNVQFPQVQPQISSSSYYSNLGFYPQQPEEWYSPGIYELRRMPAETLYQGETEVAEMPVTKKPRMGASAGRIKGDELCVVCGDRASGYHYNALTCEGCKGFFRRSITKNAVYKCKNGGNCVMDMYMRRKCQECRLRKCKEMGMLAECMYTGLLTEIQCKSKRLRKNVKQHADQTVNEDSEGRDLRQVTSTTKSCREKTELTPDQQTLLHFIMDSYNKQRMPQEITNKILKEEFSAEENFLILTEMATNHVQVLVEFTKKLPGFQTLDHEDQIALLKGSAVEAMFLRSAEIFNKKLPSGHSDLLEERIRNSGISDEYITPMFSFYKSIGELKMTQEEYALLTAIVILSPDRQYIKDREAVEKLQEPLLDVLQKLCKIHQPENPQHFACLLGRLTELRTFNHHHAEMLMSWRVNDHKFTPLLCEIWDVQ
Outline: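 Transient MRTU transfection, HepG2; 24 h dosing; RNA → RT-PCR → 6-FAM primer extension → HpaI digest → capillary electrophoresis fluorescence. Gain/loss of signal fitted relative to DMSO.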

[11] = ATG_GRE_CIS: Attagene CIS-FACTORIAL HepG2 Assay for human Glucocorticoid Response Elements (GRE) (AID 2282947); settings: HepG2 GRE cis-reporter, Attagene multiplex mRNA; actives raise or lower the signal
Outline: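 HepG2 cells transiently transfected with multiple cis-promoter reporter units measure endogenous TF activity; 24 h compound exposure. Reporter mRNA quantified by RT-PCR, FAM labelling, HpaI digestion and capillary electrophoresis; bidirectional fit vs DMSO baseline.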

[12] = ATG_ISRE_CIS: Attagene CIS-FACTORIAL HepG2 Assay for human Interferon Regulatory Factor 1 (IRF1) binding to an Interferon-Stimulated Response Element (ISRE) (AID 2282948); settings: HepG2 ISRE cis-reporter (Attagene), mRNA transcription readout; actives raise or lower the signal
Outline: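 Transfected HepG2 (multiple reporter transcription units, cis elements) dosed 24 h. RNA → oligo(dT) RT → PCR → 6-FAM primer extension → HpaI → CE. DMSO = negative control/baseline.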

[13] = ATG_M_32_CIS: Attagene CIS-FACTORIAL HepG2 Assay for M32 Transcription Factor (Internal Marker) (AID 2282949); settings: HepG2 Attagene cis-factorial M32 reporter, mRNA; actives raise or lower the signal;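 note: background control marker of the multiplexed CIS panel rather than a real target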
Outline: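 Internal background marker read-out: RT-PCR/capillary electrophoresis fluorescence of reporter transcripts from transiently transfected HepG2 cells after 24 h chemical exposure. Activity fitted bidirectionally relative to DMSO negative control.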

[14] = ATG_M_06_CIS: Attagene CIS-FACTORIAL HepG2 Assay for M06 Transcription Factor (Internal Marker) (AID 2282950); settings: HepG2 Attagene CIS-FACTORIAL M06 internal marker reporter; actives raise or lower the signal
Outline: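 Serves as a background control readout. Transfected HepG2 exposed to compounds for 24 h, then reporter transcripts quantified by fluorescent RT-PCR and capillary electrophoresis. Both directions fitted against DMSO baseline.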

[15] = target: Hypoxia-inducible factor 1-alpha (Homo sapiens) (UniProt Q16665); experiment: ATG_HIF1a_CIS: Attagene CIS-FACTORIAL HepG2 Assay for human Hypoxia Inducible Factor 1 (HIF1A) (AID 2282951); settings: HepG2 Attagene cis-factorial HIF1a reporter transcription; actives raise or lower the signal
Hypoxia-inducible factor 1-alpha (Homo sapiens), sequence (Q16665 whole entry, looked up): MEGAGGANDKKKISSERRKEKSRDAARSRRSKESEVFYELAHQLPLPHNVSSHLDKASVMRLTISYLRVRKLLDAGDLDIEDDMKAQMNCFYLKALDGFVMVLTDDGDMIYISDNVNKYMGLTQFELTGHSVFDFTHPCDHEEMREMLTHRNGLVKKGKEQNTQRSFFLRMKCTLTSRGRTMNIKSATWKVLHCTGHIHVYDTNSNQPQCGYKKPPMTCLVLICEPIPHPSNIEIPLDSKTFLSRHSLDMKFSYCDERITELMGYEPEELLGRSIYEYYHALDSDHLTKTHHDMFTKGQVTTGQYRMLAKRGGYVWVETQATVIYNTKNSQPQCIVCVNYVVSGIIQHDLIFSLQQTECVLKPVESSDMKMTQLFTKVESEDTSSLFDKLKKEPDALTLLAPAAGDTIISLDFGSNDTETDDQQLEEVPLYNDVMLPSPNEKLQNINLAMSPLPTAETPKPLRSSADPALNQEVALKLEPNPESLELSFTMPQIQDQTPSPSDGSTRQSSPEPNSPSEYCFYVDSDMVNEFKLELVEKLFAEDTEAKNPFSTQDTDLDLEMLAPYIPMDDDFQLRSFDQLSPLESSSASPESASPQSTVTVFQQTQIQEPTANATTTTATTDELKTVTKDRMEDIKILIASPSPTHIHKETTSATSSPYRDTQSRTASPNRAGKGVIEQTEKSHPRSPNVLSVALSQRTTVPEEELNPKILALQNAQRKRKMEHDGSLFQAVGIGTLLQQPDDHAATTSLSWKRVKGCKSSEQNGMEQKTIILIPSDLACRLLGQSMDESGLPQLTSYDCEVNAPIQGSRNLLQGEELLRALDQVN
Outline: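 Fluorescence intensity of capillary-separated, 6-FAM-labelled reporter amplicons gives mRNA induction in HepG2 cells carrying transfected cis-promoter reporter units; cells exposed 24 h, responses fitted up or down from DMSO.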

[16] = target: Hepatocyte nuclear factor 6 (Homo sapiens) (UniProt Q9UBC0); experiment: ATG_HNF6_CIS: Attagene CIS-FACTORIAL HepG2 Assay for human Hepatocyte Nuclear Factor 6 (HNF6) (AID 2282952); settings: HepG2 Attagene cis-factorial HNF6 reporter transcription; actives raise or lower the signal
Hepatocyte nuclear factor 6 (Homo sapiens), sequence (Q9UBC0 whole entry, looked up, the tested form may be a part): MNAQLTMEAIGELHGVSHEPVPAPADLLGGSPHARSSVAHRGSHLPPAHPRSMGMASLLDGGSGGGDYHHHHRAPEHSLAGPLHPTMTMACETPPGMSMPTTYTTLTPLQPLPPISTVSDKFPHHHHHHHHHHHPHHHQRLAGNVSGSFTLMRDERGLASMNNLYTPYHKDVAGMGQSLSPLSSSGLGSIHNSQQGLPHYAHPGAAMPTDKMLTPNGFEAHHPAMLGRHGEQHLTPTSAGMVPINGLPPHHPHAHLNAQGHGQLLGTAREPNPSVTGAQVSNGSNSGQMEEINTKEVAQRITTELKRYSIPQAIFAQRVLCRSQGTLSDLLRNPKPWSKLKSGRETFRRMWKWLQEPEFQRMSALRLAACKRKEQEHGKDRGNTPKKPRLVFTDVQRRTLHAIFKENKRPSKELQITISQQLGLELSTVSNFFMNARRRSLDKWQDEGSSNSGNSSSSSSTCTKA
Outline: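 Reporter mRNA induction or loss in HepG2 after 24 h exposure; transient cis-MRTU transfection; fragments quantified by capillary electrophoresis; bidirectional analysis, DMSO as negative control.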

[17] = ATG_MRE_CIS: Attagene CIS-FACTORIAL HepG2 Assay for human Metal Responsive Element (MRE) (AID 2282954); settings: HepG2 MRE cis-reporter transcription, Attagene multiplex; actives raise or lower the signal
Outline: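 HepG2 cells transiently transfected with multiple cis-element reporter units measure endogenous MTF1-driven transcription. After 24 h compound exposure, reporter mRNA is quantified by RT-PCR with 6-FAM labelling, HpaI digestion and capillary electrophoresis; bidirectional fits versus DMSO.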

[18] = target: Heat shock factor protein 1 (Homo sapiens) (UniProt Q00613); experiment: ATG_HSE_CIS: Attagene CIS-FACTORIAL HepG2 Assay for human Heat Shock Transcription Factor 1 (HSE) (AID 2282953); settings: HepG2 HSE cis-reporter, Attagene RNA transcription; actives raise or lower the signal
Heat shock factor protein 1 (Homo sapiens), sequence (Q00613 whole entry, looked up): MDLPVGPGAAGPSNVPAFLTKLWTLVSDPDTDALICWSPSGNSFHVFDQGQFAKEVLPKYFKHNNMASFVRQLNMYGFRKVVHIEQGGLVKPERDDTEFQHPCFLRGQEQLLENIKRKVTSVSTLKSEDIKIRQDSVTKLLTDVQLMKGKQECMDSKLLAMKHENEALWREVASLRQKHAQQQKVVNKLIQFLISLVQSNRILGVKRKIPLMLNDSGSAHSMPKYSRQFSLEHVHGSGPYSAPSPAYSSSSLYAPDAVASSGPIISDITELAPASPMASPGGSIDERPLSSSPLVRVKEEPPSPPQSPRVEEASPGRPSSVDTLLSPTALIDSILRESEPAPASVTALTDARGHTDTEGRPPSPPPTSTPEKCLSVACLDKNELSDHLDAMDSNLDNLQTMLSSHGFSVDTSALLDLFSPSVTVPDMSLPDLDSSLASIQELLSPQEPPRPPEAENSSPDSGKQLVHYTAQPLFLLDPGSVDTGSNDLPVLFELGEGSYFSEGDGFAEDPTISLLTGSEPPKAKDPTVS
Outline: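 Endogenous transcription factor activity in transiently transfected HepG2, read as reporter mRNA by RT-PCR with fluorescent capillary electrophoresis after 24 h. Gain or loss of signal fitted versus DMSO baseline.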

[19] = ATG_E_Box_CIS: Attagene CIS-FACTORIAL HepG2 Assay for human Enhancer Box (E-box) (AID 2282936); settings: HepG2 E-box cis-reporter transcription, actives raise or lower the signal
Outline: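 HepG2 cells transiently transfected with multiplexed cis-element reporter units sensing endogenous transcription factor activity; 24 h compound exposure. Reporter mRNA measured by RT-PCR, 6-FAM primer extension, HpaI digestion and capillary electrophoresis; bidirectional fit versus DMSO.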

Measured: AC50

O=S(=O)(OCC(F)F)C(F)(F)F
not listed: [18] | [19]
inactive: all other assays above

OCC(F)(F)C(F)(F)C(F)(F)F
not listed: [15] | [19]
inactive: all other assays above

FC(F)(F)C(F)(F)C(F)(F)C(F)(F)C(F)(F)C(F)(F)C(F)(F)I
active: [4] 5.59 µM
not listed: [14] | [15] | [19]
inactive: all other assays above

CC(CCl)OP(=O)(OC(C)CCl)OC(C)CCl (stereo not drawn)
not listed: [15] | [18]
inactive: all other assays above

CC(C)=CCCC(C)CCOC(=O)C(C)C (stereo not drawn)
not listed: [15]
inactive: all other assays above

CC/C=C\CCOC(C)=O
not listed: [14] | [15]
inactive: all other assays above

C=CC(=O)OCC(F)(F)C(F)(F)C(F)(F)C(F)(F)C(F)(F)C(F)(F)C(F)(F)F
active: [4] 21 µM
not listed: [15] | [19]
inactive: all other assays above

CCCCCCCCCCCCCCCC[N+](C)(C)Cc1ccccc1
active: [19] 47.1 µM | [10] 10.2 µM | [12] 47.6 µM | [18] 24.5 µM
not listed: [1] | [15]
inactive: all other assays above

OCCCC(F)(F)C(F)(F)C(F)(F)F
not listed: [1] | [15]
inactive: all other assays above

FC(F)(F)C(F)(F)C(F)(F)C(F)(F)C(F)(F)C(F)(F)CC1CO1 (stereo not drawn)
not listed: [19]
inactive: all other assays above

CCC(=O)OCCc1ccccc1
not listed: [18] | [19]
inactive: all other assays above

CCCCOc1ccc(N)cc1
not listed: [15] | [18]
inactive: all other assays above

Cc1cccc(N(C)C)c1
not listed: [14] | [15] | [18]
inactive: all other assays above

CN(C)Cc1ccccc1O
not listed: [1] | [15] | [19]
inactive: all other assays above

CCCCCC=O
not listed: [11] | [14] | [19]
inactive: all other assays above
